# PubChem BioAssay
# Activity calls are given as the source filed them. Unless noted, how the calls were made is not given here.
# Columns and labels:
# [1] = HepG2 liver cancer cell viability effects, profiling panel, resazurin fluorescence, 24 h, PK04 Diversity Set (AID 1172); settings: higher = more signal; further: test concentration not given here
# [2] = basal S. cerevisiae growth modulation, no modifier, primary screen, OD600, strain BY4716, 24 h, basal condition (AID 1173); settings: OD600, 24 h, higher = more signal, called active from +8 up or from −8 down
# [3] = MM1S myeloma cell viability, profiling panel, resazurin fluorescence, basal, 24 h, PK04 Diversity Set (AID 1174); settings: higher = more signal, called active from +8 up or from −8 down;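 further: MM1S multiple myeloma cell line; test concentration not given here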
# [4] = molecular target: Dihydroorotate dehydrogenase (quinone), mitochondrial (Plasmodium falciparum (isolate 3D7)) (UniProt Q08210); experiment: PfDHODH enzyme inhibitors, primary screen, biochemical, C-terminal His tag, absorbance 600 nm (AID 1175); settings: DCIP absorbance 600 nm, higher = more signal, called active from +8 up or from −8 down;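 further: recombinant parasite enzyme with a five histidine tag at its C terminus; test concentration not given here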
# [5] = P. aeruginosa biofilm formation inhibitors, primary screen, strain PAO1, LB-PBS medium, absorbance 600 nm (AID 1176); further: test concentration not given here; settings: P. aeruginosa PAO1 growth/biofilm, A600, 12 h; higher = more signal
# [6] = S. cerevisiae RM11-1a growth modifiers, primary screen, strain RM11-1a, OD600, basal, 24 h (AID 1177); settings: OD600, 24 h, higher = more signal, called active from +8 up or from −8 down;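 further: cultures grown under basal conditions with no added stressor; test concentration not given here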
# [7] = E. coli acrAB mutant growth effects, primary screen, E. coli filamentation inducers, strain DRC39, OD650, 24 h (AID 1178); settings: higher = more signal, called active from +8 up or from −8 down;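 further: growth measured as culture turbidity by optical density at 650 nm; test concentration not given here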
# [8] = E. coli acrAB mutant growth effects, primary screen, E. coli filamentation inducers, strain DRC39, OD650, 48 h (AID 1179);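 further: screen aims at cell division blockers that make cells filament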; settings: E. coli DRC39 delta-acrAB growth, higher = more signal, called active from +8 up or from −8 down
# [9] = RPMI8226 myeloma cell viability, profiling panel, resazurin fluorescence, basal, 24 h, PK04 Diversity Set (AID 1180); settings: higher = more signal;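 further: RPMI8826 multiple myeloma cell line at 5000 cells per well; test concentration not given here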
# [10] = molecular target: E3 ubiquitin-protein ligase XIAP (Homo sapiens) (UniProt P98170); experiment: XIAP binders, primary screen, biophysical, small-molecule microarray, fluorescence 635 nm (AID 1181); settings: small-molecule microarray binding, higher = more signal;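 further: score merges 667 nm emission and signal to noise over triplicate slides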
# E3 ubiquitin-protein ligase XIAP (Homo sapiens), sequence (P98170 whole entry, looked up): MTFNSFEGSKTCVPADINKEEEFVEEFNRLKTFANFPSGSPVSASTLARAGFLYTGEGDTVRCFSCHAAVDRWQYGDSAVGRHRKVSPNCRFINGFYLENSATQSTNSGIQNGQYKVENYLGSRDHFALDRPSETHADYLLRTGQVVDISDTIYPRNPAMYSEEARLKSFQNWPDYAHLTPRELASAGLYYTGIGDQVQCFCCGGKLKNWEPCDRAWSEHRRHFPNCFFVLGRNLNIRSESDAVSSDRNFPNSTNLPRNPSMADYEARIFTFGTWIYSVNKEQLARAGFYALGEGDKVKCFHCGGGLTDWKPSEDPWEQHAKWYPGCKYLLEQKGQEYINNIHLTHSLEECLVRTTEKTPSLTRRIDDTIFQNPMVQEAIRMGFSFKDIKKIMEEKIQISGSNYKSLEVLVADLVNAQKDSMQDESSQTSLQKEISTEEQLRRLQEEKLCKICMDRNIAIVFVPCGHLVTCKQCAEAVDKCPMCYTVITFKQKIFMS
# Dihydroorotate dehydrogenase (quinone), mitochondrial (Plasmodium falciparum (isolate 3D7)), sequence (Q08210 whole entry, looked up): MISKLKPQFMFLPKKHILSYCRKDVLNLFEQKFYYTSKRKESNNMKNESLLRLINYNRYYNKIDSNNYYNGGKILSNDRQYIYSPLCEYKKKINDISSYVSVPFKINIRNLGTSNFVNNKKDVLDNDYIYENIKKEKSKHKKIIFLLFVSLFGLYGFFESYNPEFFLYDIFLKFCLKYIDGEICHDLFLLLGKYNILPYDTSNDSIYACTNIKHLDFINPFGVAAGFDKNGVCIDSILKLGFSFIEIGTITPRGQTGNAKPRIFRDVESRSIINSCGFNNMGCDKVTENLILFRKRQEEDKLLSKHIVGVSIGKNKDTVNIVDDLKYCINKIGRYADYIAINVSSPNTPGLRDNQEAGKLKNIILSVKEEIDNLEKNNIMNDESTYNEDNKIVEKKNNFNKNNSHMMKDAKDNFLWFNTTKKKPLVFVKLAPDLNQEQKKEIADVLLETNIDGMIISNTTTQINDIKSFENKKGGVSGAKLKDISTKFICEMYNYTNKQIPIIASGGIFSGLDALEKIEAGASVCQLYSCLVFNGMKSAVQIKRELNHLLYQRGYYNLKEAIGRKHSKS
smiles,measurement,setting,value
C=CCOC(=O)[C@@H]1[C@H]2C(=O)O[C@H](c3ccccc3)[C@H](c3ccccc3)N2[C@H](c2ccc(OCCOC(=O)[C@@H]3C[C@@H]4C(=O)N[C@@H](CCCC[N+](C)(C)C)C(=O)N4[C@@H]3c3ccc(O)cc3)cc2)[C@@]12C(=O)Nc1ccc(I)cc12,z-score,[1],0.945
same,z-score,[2],-0.398 (inactive)
same,z-score,[3],-0.596 (inactive)
same,composite z-score,[4],-2.02 (inactive)
same,z-score,[5],0.379 (inactive)
same,z-score,[6],1.39 (inactive)
same,z-score,[7],-0.507 (inactive)
same,z-score,[8],-0.809 (inactive)
same,z-score,[9],-0.0426
same,composite z-score,[10],-0.124
COc1ccc([Si](C)(C)[C@@H]2[C@@H](CC(=O)N(CCO)Cc3ccccc3)O[C@]3(C(=O)N(Cc4cccc(N5CCCCC5=O)c4)c4ccccc43)[C@H]2C)cc1,z-score,[1],-0.369
same,z-score,[2],0.594 (inactive)
same,z-score,[3],-1.72 (inactive)
same,composite z-score,[4],-1 (inactive)
same,z-score,[5],1.63 (inactive)
same,z-score,[6],2.63 (inactive)
same,z-score,[7],0.899 (inactive)
same,z-score,[8],0.246 (inactive)
same,z-score,[9],-1.74
same,composite z-score,[10],-0.138
COc1cc2c(cc1O)C(C1CC1)N(Cc1cccc(OC(F)(F)F)c1)CC2 (stereo not given),z-score,[1],-0.882
same,z-score,[2],-5.59 (inactive)
same,z-score,[3],-3.32 (inactive)
same,composite z-score,[4],-3.64 (inactive)
same,z-score,[5],-0.0344 (inactive)
same,z-score,[6],0.002 (inactive)
same,z-score,[7],0.213 (inactive)
same,z-score,[8],-0.0239 (inactive)
same,z-score,[9],-2.84
same,composite z-score,[10],0.0674
COCCOC(=O)N1C(=O)[C@@]2(c3cc(C#CCCO)ccc31)[C@H](C(=O)Nc1nc3ccccc3s1)[C@H]1C(=O)O[C@H](c3ccccc3)[C@H](c3ccccc3)N1[C@@H]2c1ccc(O)cc1,z-score,[1],-0.0461
same,z-score,[2],1.26 (inactive)
same,z-score,[3],-0.159 (inactive)
same,composite z-score,[4],1.35 (inactive)
same,z-score,[5],0.325 (inactive)
same,z-score,[6],1.52 (inactive)
same,z-score,[7],-0.356 (inactive)
same,z-score,[8],-1.07 (inactive)
same,z-score,[9],-0.358
same,composite z-score,[10],-0.105
COC(=O)[C@@]1(Cc2ccccc2)[C@H]2c3cc(C(=O)N4CCCC4)n(CCc4ccccn4)c3C[C@H]2CN1C(=O)c1ccccc1,z-score,[1],0.281
same,z-score,[2],1.3 (inactive)
same,z-score,[3],-0.454 (inactive)
same,composite z-score,[4],-0.105 (inactive)
same,z-score,[5],-0.126 (inactive)
same,z-score,[6],0.23 (inactive)
same,z-score,[7],-0.413 (inactive)
same,z-score,[8],-0.906 (inactive)
same,z-score,[9],0.157
same,composite z-score,[10],0.293
O=C(NCCN1CCOCC1)[C@@H]1c2ccccc2C(=O)N(C2Cc3ccccc3C2)[C@H]1c1ccc(CO)cc1,z-score,[1],-0.174
same,z-score,[2],-0.633 (inactive)
same,z-score,[3],0.886 (inactive)
same,composite z-score,[4],-1.79 (inactive)
same,z-score,[5],0.404 (inactive)
same,z-score,[6],-1.44 (inactive)
same,z-score,[7],0.638 (inactive)
same,z-score,[8],1.07 (inactive)
same,z-score,[9],0.142
same,composite z-score,[10],0.164
CCCC[C@@H](O)C1=C(COC)C[C@H]2C(=O)N(Cc3ccccc3)C(=O)[C@H]2[C@H]1CO,z-score,[1],0.111
same,z-score,[2],-1.22 (inactive)
same,z-score,[3],-1.61 (inactive)
same,composite z-score,[4],-0.401 (inactive)
same,z-score,[5],-0.496 (inactive)
same,z-score,[6],0.643 (inactive)
same,z-score,[7],0.418 (inactive)
same,z-score,[8],0.722 (inactive)
same,z-score,[9],0.126
same,composite z-score,[10],-0.0525
CCCCN1CC=CC23O[C@@H]4/C=C\CCCOC(=O)C4[C@H]2C(=O)N(CCO)[C@@H]3C1=O (stereo not given in full),z-score,[1],-1.03
same,z-score,[2],0.291 (inactive)
same,z-score,[3],0.294 (inactive)
same,composite z-score,[4],0.538 (inactive)
same,z-score,[5],-0.221 (inactive)
same,z-score,[6],0.507 (inactive)
same,z-score,[7],-0.088 (inactive)
same,z-score,[8],-0.389 (inactive)
same,z-score,[9],0.0725
same,composite z-score,[10],0.0537
C=CC[C@]1(C(=O)N2CCOCC2)COC(c2ccc(OCCCO)cc2)=N1,z-score,[1],1.31
same,z-score,[2],-1.37 (inactive)
same,z-score,[3],0.574 (inactive)
same,composite z-score,[4],-0.214 (inactive)
same,z-score,[5],0.124 (inactive)
same,z-score,[6],-0.19 (inactive)
same,z-score,[7],0.904 (inactive)
same,z-score,[8],0.46 (inactive)
same,z-score,[9],0.0543
same,composite z-score,[10],0.0055
CC(C)[Si]1(C(C)C)OCc2cc(-c3ccc(-c4ccc(Cl)c(Cl)c4)o3)nc(-c3ccccc3)c21,z-score,[1],0.374
same,z-score,[2],-0.981 (inactive)
same,z-score,[3],0.797 (inactive)
same,composite z-score,[4],0.107 (inactive)
same,z-score,[5],0.374 (inactive)
same,z-score,[6],-0.219 (inactive)
same,z-score,[7],-0.28 (inactive)
same,z-score,[8],-0.725 (inactive)
same,z-score,[9],0.311
same,composite z-score,[10],-0.031
CC(C)c1ccc(NN2C(C(O)c3ccc(F)cc3)C=CC3C(=O)N(c4ccccc4)C(=O)C32)cc1 (stereo not given),z-score,[1],-0.0361
same,z-score,[2],-2.21 (inactive)
same,z-score,[3],-1.25 (inactive)
same,composite z-score,[4],0.319 (inactive)
same,z-score,[5],1.36 (inactive)
same,z-score,[6],0.737 (inactive)
same,z-score,[7],-0.159 (inactive)
same,z-score,[8],0.127 (inactive)
same,z-score,[9],-0.895
same,composite z-score,[10],-0.226
COCC(=C=CC[C@H](O)c1ccccc1OCCO)C[C@H](O)c1ccccn1,z-score,[1],0.839
same,z-score,[2],-0.329 (inactive)
same,z-score,[3],0.324 (inactive)
same,composite z-score,[4],-2.09 (inactive)
same,z-score,[5],0.354 (inactive)
same,z-score,[6],-0.115 (inactive)
same,z-score,[7],0.696 (inactive)
same,z-score,[8],0.547 (inactive)
same,z-score,[9],-0.543
same,composite z-score,[10],-0.102
